What all share (design): species or system human, MV4-11 + K-562 + COLO205 + SK-N-BE2 + OVCAR-8
Assay [1] relates to ADRBK1. The following applies: read-out: apparent Kd, compound concentrations: 100 nM and 1000 nM (sheet 'Samples'), n = 1.
For assay [2], the system named is RIOK2. The note with it: read-out: apparent Kd; compound concentrations: 100 nM and 1000 nM (sheet 'Samples'), CATDS: 0.50694616971053197; n = 1.
Assay [3] has as its system AKT2. The note with it: read-out: apparent Kd, compound concentrations: 100 nM and 1000 nM (sheet 'Samples'), n = 1.
Assay [4] relates to CDC42. The following applies: read-out: apparent Kd; compound concentrations: 100 nM and 1000 nM (sheet 'Samples'), CATDS: 0.22290293584535001; n = 1.
Assay [5] concerns DCTPP1. The note with it: read-out: apparent Kd; compound concentrations: 100 nM and 1000 nM (sheet 'Samples'), CATDS: 0.21946869965493901; n = 1.
The test system of assay [6] is T1, DJA1.
T1 construct: gene DNAJA1
The following applies: read-out: apparent Kd; compound concentrations: 100 nM and 1000 nM (sheet 'Samples'), CATDS: 0.217792726025238; n = 1.

Assay [7] concerns IRAK4. The note with it: read-out: apparent Kd; compound concentrations: 100 nM and 1000 nM (sheet 'Samples'), CATDS: 0.188463756574588; n = 1.
Assay [8] concerns AKT1. The note with it: read-out: apparent Kd; compound concentrations: 100 nM and 1000 nM (sheet 'Samples'), CATDS: 0.123574579018809; n = 1.
Assay [9] deals with BMPR1A. The following applies: read-out: apparent Kd; compound concentrations: 100 nM and 1000 nM (sheet 'Samples'), CATDS: 0.16431444601058101; n = 1.
The subject of assay [10] is CAMK4. The following applies: read-out: apparent Kd; compound concentrations: 100 nM and 1000 nM (sheet 'Samples'), CATDS: 0.11933253309467701; n = 1.
The test system of assay [11] is EGFR. The following applies: read-out: apparent Kd; compound concentrations: 100 nM and 1000 nM (sheet 'Samples'), CATDS: 0.109679225268286; n = 1.
For assay [12], the system named is ILK. The note with it: read-out: apparent Kd; compound concentrations: 100 nM and 1000 nM (sheet 'Samples'), CATDS: 0.116106966266716; n = 1.
The subject of assay [13] is OPA1. The following applies: read-out: apparent Kd; compound concentrations: 100 nM and 1000 nM (sheet 'Samples'), CATDS: 0.52668483019397605; n = 1.
Assay [14] has as its system PIK3C3. The following applies: read-out: apparent Kd; compound concentrations: 100 nM and 1000 nM (sheet 'Samples'), CATDS: 0.14677884590005799; n = 1.
Assay [15] concerns MAPK14. The following applies: read-out: apparent Kd; compound concentrations: 100 nM and 1000 nM (sheet 'Samples'), CATDS: 0.54620788714076096; n = 1.
Assay [16] has as its system MAPK9. The note with it: read-out: apparent Kd; compound concentrations: 100 nM and 1000 nM (sheet 'Samples'), CATDS: 0.17242966969454199; n = 1.
Assay [17] deals with MAPKAPK2. The following applies: read-out: apparent Kd; compound concentrations: 100 nM and 1000 nM (sheet 'Samples'), CATDS: 0.40894707261739799; n = 1.
The subject of assay [18] is AKT3. The note with it: read-out: apparent Kd; compound concentrations: 100 nM and 1000 nM (sheet 'Samples'), CATDS: 2.7204551549319601E-2; n = 1.
Assay [19] has as its system CIT. The note with it: read-out: apparent Kd; compound concentrations: 100 nM and 1000 nM (sheet 'Samples'), CATDS: 2.7482144104810799E-2; n = 1.
Assay [20] concerns GSK3A. The following applies: read-out: apparent Kd, compound concentrations: 100 nM and 1000 nM (sheet 'Samples'), n = 1.
For assay [21], the system named is GSK3B. The note with it: read-out: apparent Kd; compound concentrations: 100 nM and 1000 nM (sheet 'Samples'), CATDS: 5.5559924345407602E-2; n = 1.
Assay [22] deals with LATS1. The note with it: read-out: apparent Kd; compound concentrations: 100 nM and 1000 nM (sheet 'Samples'), CATDS: 4.8333915347555698E-2; n = 1.
The test system of assay [23] is MARK2. The following applies: read-out: apparent Kd; compound concentrations: 100 nM and 1000 nM (sheet 'Samples'), CATDS: 4.76140671076506E-2; n = 1.
The test system of assay [24] is MARK3. The following applies: read-out: apparent Kd; compound concentrations: 100 nM and 1000 nM (sheet 'Samples'), CATDS: 5.1082901600924303E-2; n = 1.
Assay [25] concerns MARK4. The note with it: read-out: apparent Kd; compound concentrations: 100 nM and 1000 nM (sheet 'Samples'), CATDS: 4.9590510521074001E-2; n = 1.
The subject of assay [26] is PAK4. The following applies: read-out: apparent Kd; compound concentrations: 100 nM and 1000 nM (sheet 'Samples'), CATDS: 0.104490197523791; n = 1.
The test system of assay [27] is PAK6. The note with it: read-out: apparent Kd; compound concentrations: 100 nM and 1000 nM (sheet 'Samples'), CATDS: 0.160954118330599; n = 1.
The test system of assay [28] is PKN1. The note with it: read-out: apparent Kd; compound concentrations: 100 nM and 1000 nM (sheet 'Samples'), CATDS: 6.8915050548370396E-2; n = 1.
The test system of assay [29] is PRKAA2. The note with it: read-out: apparent Kd; compound concentrations: 100 nM and 1000 nM (sheet 'Samples'), CATDS: 2.6285000431917799E-2; n = 1.
Assay [30] relates to PRKACA. The note with it: read-out: apparent Kd; compound concentrations: 100 nM and 1000 nM (sheet 'Samples'), CATDS: 4.9144940605522901E-2; n = 1.
The subject of assay [31] is PRKAG2. The note with it: read-out: apparent Kd; compound concentrations: 100 nM and 1000 nM (sheet 'Samples'), CATDS: 2.7426405634362501E-2; n = 1.
Assay [32] deals with PRKCB. The note with it: read-out: apparent Kd; compound concentrations: 100 nM and 1000 nM (sheet 'Samples'), CATDS: 2.6716167566890599E-2; n = 1.
Assay [33] relates to PRKCD. The following applies: read-out: apparent Kd; compound concentrations: 100 nM and 1000 nM (sheet 'Samples'), CATDS: 3.7280479553999199E-2; n = 1.
Assay [34] deals with PRKCQ. The note with it: read-out: apparent Kd; compound concentrations: 100 nM and 1000 nM (sheet 'Samples'), CATDS: 2.7638944484762E-2; n = 1.
Assay [35] has as its system PRKG1. The note with it: read-out: apparent Kd; compound concentrations: 100 nM and 1000 nM (sheet 'Samples'), CATDS: 7.0196377588655406E-2; n = 1.
For assay [36], the system named is PRKX. The note with it: read-out: apparent Kd; compound concentrations: 100 nM and 1000 nM (sheet 'Samples'), CATDS: 0.203063152086782; n = 1.
Assay [37] relates to RPS6KA4. The following applies: read-out: apparent Kd; compound concentrations: 100 nM and 1000 nM (sheet 'Samples'), CATDS: 3.80124112320347E-2; n = 1.
For assay [38], the system named is MYLK3. The note with it: read-out: apparent Kd; compound concentrations: 100 nM and 1000 nM (sheet 'Samples'), CATDS: 0.30722908276371202; n = 1.

The structures appear in SMILES notation. Read-outs that look alike come from different tables or passages of the source.

Turning to `CCS(=O)(=O)c1ccc(OC)c(Nc2ncc(-c3ccccc3Cl)o2)c1` [GW622055X], the potency estimated from few doses was 1780 nM in assay [1] (CATDS: 0.49324160998550998) and 1680 nM in [2].
As to `O=C1N=C(N[C@H](CO)Cc2ccccc2)S/C1=C\c1ccc2ncccc2c1` [RO4503319-000], the potency estimated from few doses in assay [3] (CATDS: 0.16502460627676999) was 2470 nM; in assay [4], 1290 nM; in assay [5] it was 1330 nM; in [6], 1350 nM; in [7] it was 1810 nM.
Consider `Cl.O=C(Nc1cccc(-c2nn3ncccc3c2-c2ccnc(Nc3cccnc3)n2)c1)c1c(F)cccc1F` [GSK312879A], for which the potency estimated from few doses in [8] was 1640 nM; in assay [9], 841 nM; in [10], 1800 nM; in assay [11], 2310 nM; in assay [12], 1950 nM; in [13], 116 nM. Moreover, the potency estimated from few doses in [14] was 1070 nM.
Turning to `Cl.Cn1c(=O)c(Oc2ccc(F)cc2F)cc2cnc(NCC(C)(C)O)nc21` [RO3308967-001], the potency estimated from few doses is 1780 nM in [1] (CATDS: 0.168792750193444), 44 nM in assay [15], 1600 nM in assay [16] and 76.7 nM in assay [17].
With `CCn1c(-c2nonc2N)nc2c(C#CC(C)(C)O)ncc(OC3CCNCC3)c21.O=C(O)C(F)(F)F` [GSK619487A], the potency estimated from few doses in assay [3] (CATDS: 4.2627279294918302E-2) is 91.5 nM; in [18], 1300 nM; in [19], 1190 nM; in [20] (CATDS: 6.2878990302183399E-2), 26.9 nM; in assay [21], 38 nM; in [22], 58.6 nM. In addition, the potency estimated from few doses was 61.6 nM in assay [23]; 49 nM in assay [24]; 53.9 nM in assay [25]; 7.55 nM in [26]; 2.74 nM in [27]; 21.1 nM in assay [28]. For the same molecule, the potency estimated from few doses is 1810 nM in assay [29]; 55.5 nM in assay [30]; 1210 nM in assay [31]; 1540 nM in [32]; 162 nM in assay [33]; 1130 nM in assay [34]. Also, the potency estimated from few doses in [35] was 20.1 nM; in [36] it was 1.58 nM; in assay [37], 148 nM.
Turning to `COc1ccc(C2=C(c3cn(C)c4ccccc34)C(=O)NC2=O)cc1` [RO0317257-000], the potency estimated from few doses in assay [1] (CATDS: 0.26872629517394703) was 1840 nM; in assay [20] (CATDS: 0.49410987745455298), 529 nM; in [38], 1310 nM.
